# In PMC4336329 (PLoS ONE, 2015):
# Out of some 310,000 compounds screened, about 14,000 (4.5%) showed an effect of 50% or more. The effect is printed as a negative number. This is one part of a sample in which strong results are shown more often than they occur.
# Biological target: human ether-à-go-go-related gene (hERG) potassium channel (human, UniProt Q12809)
# Experiment: primary screen, population patch clamp on CHO cells stably expressing hERG; higher = less effect of the substance
# 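Also: peak tail current of the secondary pulse compared with the same well before compound.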
# Sequence of human ether-à-go-go-related gene (hERG) potassium channel (Q12809 whole entry, looked up): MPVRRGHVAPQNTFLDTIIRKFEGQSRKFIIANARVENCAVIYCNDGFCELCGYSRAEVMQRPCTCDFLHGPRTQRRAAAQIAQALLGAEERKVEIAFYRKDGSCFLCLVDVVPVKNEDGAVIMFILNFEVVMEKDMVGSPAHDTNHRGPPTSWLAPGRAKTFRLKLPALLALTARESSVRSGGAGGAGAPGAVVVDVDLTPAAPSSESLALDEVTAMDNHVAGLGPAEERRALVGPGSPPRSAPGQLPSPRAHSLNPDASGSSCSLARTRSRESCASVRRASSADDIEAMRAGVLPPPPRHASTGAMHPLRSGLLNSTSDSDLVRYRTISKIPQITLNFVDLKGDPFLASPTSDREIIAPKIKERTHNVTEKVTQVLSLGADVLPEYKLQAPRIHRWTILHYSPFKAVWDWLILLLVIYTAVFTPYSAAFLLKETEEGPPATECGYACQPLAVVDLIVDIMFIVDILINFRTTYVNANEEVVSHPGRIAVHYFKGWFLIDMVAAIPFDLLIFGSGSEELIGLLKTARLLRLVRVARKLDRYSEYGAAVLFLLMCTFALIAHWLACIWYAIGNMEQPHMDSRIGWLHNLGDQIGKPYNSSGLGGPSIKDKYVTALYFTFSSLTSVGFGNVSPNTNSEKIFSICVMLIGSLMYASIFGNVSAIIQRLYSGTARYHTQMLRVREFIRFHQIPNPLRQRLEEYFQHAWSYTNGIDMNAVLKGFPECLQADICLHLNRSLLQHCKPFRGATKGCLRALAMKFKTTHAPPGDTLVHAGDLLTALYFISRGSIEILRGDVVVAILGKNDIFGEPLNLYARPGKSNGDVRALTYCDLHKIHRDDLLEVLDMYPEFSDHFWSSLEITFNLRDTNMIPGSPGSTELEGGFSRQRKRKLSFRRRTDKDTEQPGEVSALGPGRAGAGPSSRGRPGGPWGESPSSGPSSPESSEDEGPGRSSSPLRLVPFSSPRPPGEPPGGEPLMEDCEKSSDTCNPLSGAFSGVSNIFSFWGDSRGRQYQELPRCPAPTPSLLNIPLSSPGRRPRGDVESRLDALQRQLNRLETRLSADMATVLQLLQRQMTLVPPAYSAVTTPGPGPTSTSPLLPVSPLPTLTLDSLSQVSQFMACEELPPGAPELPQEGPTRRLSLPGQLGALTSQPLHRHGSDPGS
row,SMILES,"hERG current change (%, negative = inhibition) at 10uM [%]"
1,CN(CC(=O)Nc1ccccc1Br)C(=O)C1CCN(C(=O)c2ccc(Cl)cc2)CC1,-50.1
2,CSc1ccc(CN2CCC(CO)(Cc3ccc(Cl)cc3)CC2)cc1,-81.3
3,Cc1cc(Cn2nc(-c3ccccc3)cc2C(=O)NCC2CC2)on1,9.32
4,COc1ccc(C)cc1Cn1nnc2ccccc21,-4.34
5,COc1ccccc1CCNC(=O)CN1C(=O)c2ccccc2S1(=O)=O,2.11
6,Cl.c1ccc(Nc2nc(NCc3ccco3)c3ccccc3n2)cc1,-71
7,Cl.O=C(CN1C2=NCCN2c2ccccc21)N1CCOCC1,9.79
8,CCCn1c(CN2CCCCC2C)nc2c1c(=O)n(C)c(=O)n2C (centres unmarked),3.04
9,CCc1nnc2n1N=C(c1ccc(Cl)cc1)CS2,8.48
10,Cc1ccc(S(=O)(=O)N2CCC(C(=O)N3CCC[C@H]3C(=O)NCC(C)C)CC2)cc1,13.8
11,COc1ccc(C(=O)NCc2nnc(SCC(=O)Nc3cccc(F)c3)o2)cc1,-1.96
12,Cc1cc(C)cc(OCc2ccc(C(=O)NN)o2)c1,14.2
13,CCCOc1ccc(CC(CC(=O)O)(C(=O)O)C(=O)O)cc1,13.5
14,CCc1ccccc1NC(=S)N(CCN(C)C)C(C)c1ccccn1 (centres unmarked),-30.8
15,C=CCn1c(=O)n2ncnc2c2c3c(sc21)CCCC3,-59.3
16,COc1ccc(OCC(O)CNC(=O)/C=C/c2cccc([N+](=O)[O-])c2)cc1 (centres unmarked),17.6
17,N#Cc1ccc(C(=O)OCCCc2cc3ccccc3c(=O)o2)cc1,-69.4
18,CCCn1c2c(c(=N)c3c1CCC3)CCCC2.I,6.05
19,COc1ccc(CC(=O)OCCN(C)C)cc1.Cl,11.8
20,CCOC(=O)/C=C/C(=O)Nc1ccc(S(=O)(=O)N(C)c2ccccc2)cc1,-2.23
21,OCCC1CN(Cc2cccn2-c2ccccn2)CCN1C1CCCC1 (centres unmarked),-18.9
22,Cc1cc(C(F)(F)F)nn1C(=O)c1cccnc1Cl,-5.15
23,CC(c1nnc(SCC(=O)NC(=O)NCc2ccco2)n1-c1ccc(Cl)cc1)N(C)C (centres unmarked),-8.66
24,COc1ccc(N2CCN(C(=O)c3cc(-c4ccc(F)cc4)[nH]c3C)CC2)cc1,-67.4
25,CCOC(=O)c1c(C)n(C)c2c1cc(OC(C)=O)c1ccccc12,19.7
26,COc1ccc(CSc2cccc3cccnc23)cc1[N+](=O)[O-],1.59
